# Sampled rows, rich in hits. Any-hit rate of the full collection: about 3.7%.
# Anthrax LF prot: inhibitors of Bacillus anthracis lethal factor protease; P15917; multiplex microsphere protease cleavage assay, LF; inhibition, % at 10 µM; 0.12% of 360,000 active; AID 588501
# MazEF act: increases E. coli MazEF RNase cleavage of RNA. P0AE70. FAM/BHQ RNA-DNA oligo cleavage fluorescence, 5 h. 0.32% of 350,000 active. activation, % at 20 µM. AID 504720; in the data active = activation above about 50%
# Autofluor counter: compound fluorescence in toxin protease inhibitor counterscreen; compound autofluorescence counterscreen, microsphere flow cytometry; active compounds read high; 3.1% of 360,000 active; fluorescence intensity (test concentration not listed); AID 624483; in the data active = fluorescence intensity above about 16000; inconclusive = no clear call, values can overlap the other calls
# BoNT F protease: inhibitors of Botulinum neurotoxin F light chain protease. Multiplex microsphere protease cleavage assay, flow cytometry. inhibition, % at 10 µM. 0.22% of 360,000 active. AID 588497; in the data active = inhibition above about 35%, passing the limit was not always enough; inconclusive = no clear call, values can overlap the other calls
# BoNT-A LC inh2: BoNT A light chain protease inhibition. multiplex microsphere protease substrate cleavage, flow cytometry. inhibition, % at 10 µM. 0.17% of 360,000 active
# A number is an active result; i = inactive; ? = inconclusive; nt = no result shown; + = active, no number. Cut-off read from the data, not from the text of the source, unless noted: active = inhibition above about 30%; inconclusive = no clear call, values can overlap the other calls; inactive = below that.
SMILES,Anthrax LF prot,MazEF act,Autofluor counter,BoNT F protease,BoNT-A LC inh2
O=C(c1ccccc1)[C@@H]1[C@@H](C(=O)c2ccc(F)cc2)[C@@]2(C(=O)Nc3ccccc32)[C@H]2c3ccccc3C=CN12,i,i,i,i,39
Cc1cc(C(F)(F)F)c(C#N)c(SCC(=O)NC(C)(C)C)n1,i,i,25162,i,i
N/C(=N\OC(=O)Cc1ccccc1)c1cccnc1,i,i,20077,i,i
CN(CC(=O)Nc1c(Cl)cccc1Cl)C(=O)c1cc(S(=O)(=O)N(C)C)ccc1N1CCCC1,?,i,?,?,i
CCc1sc(C(=O)Nc2ccsc2C(=O)OC)cc1Br,i,i,16369,i,i
Cc1nc2scc(-c3cccs3)c2c(=O)[nH]1,i,i,25937,i,i
O=S1(=O)CC(N2CCN(Cc3ccccc3F)CC2)CN1Cc1cn(Cc2cccc(Cl)c2)nn1 (configuration not stated),i,nt,i,i,i
COc1ccc(CN2CCC[C@]3(N[C@H](c4ccc(C(F)(F)F)cc4)[C@@H]4C(=O)N(Cc5ccccc5)C(=O)[C@@H]43)C2=O)cc1,i,i,i,i,i
CC(=O)c1c(C)[nH]c(C(=O)COC(=O)c2cc(C)oc2C)c1C,i,i,i,i,i
Cc1c(NC(=O)CN2CCCc3ccccc32)c(=O)n(-c2ccccc2)n1C,i,i,22099,i,?
Cc1cc(/C=C2\C(=O)NC(=O)N(c3ccc(Cl)cc3)C2=O)c(C)n1C,i,i,i,i,i
CCCCC(=O)Nc1c(O)c2ccccc2[nH]c1=O,i,i,21304,i,i
CCOC(=O)c1oc2ccc(S(=O)(=O)N3CCC(C)CC3)cc2c1C,i,i,i,i,i
COc1ccc(-c2cc(C(=O)N3CCCC3)no2)cc1OC,i,i,i,i,i
COc1cc(Br)c(S(=O)(=O)Nc2c(C)n(C)n(-c3ccccc3)c2=O)cc1OC,i,i,21059,i,i
CCNc1ccc(S(=O)(=O)N(C)C)cc1NCC(=O)Nc1ccccc1F,i,i,i,i,i
NC(=O)c1cc([N+](=O)[O-])ccc1NCc1cccnc1,i,i,i,i,i
CNc1oc(Cc2cccc3ccccc23)nc1C#N,i,i,17571,i,i
CCOc1ccccc1C(=O)NC1CCN(Cc2nnnn2C2CCCC2)CC1,i,i,22337,i,?
Cc1cccc(C)c1NC(=O)c1cccn(Cc2ccc3c(c2)OC(F)(F)O3)c1=O,i,i,16867,i,i
O=C(O)c1ccc(NS(=O)(=O)c2ccc(Cl)cc2)cc1,i,i,21092,i,i
Cc1cc2n(n1)C(c1ccc3c(c1)OCO3)Nc1c(C)cccc1-2 (configuration not stated),?,i,?,i,i
OCC[C@H]1C[C@H](O)[C@@H](O)[C@]2(OCc3ccccc32)O1,i,i,i,i,i
COC(=O)C1=C(C)N(CC(C)C)C(=O)/C1=C\c1cccs1,i,i,i,i,i
Cc1ccc(-c2c(C#N)c(N)n(-c3ccccc3C)c(=O)c2C#N)cc1,i,nt,i,i,i
SMILES,Anthrax LF prot,MazEF act,Autofluor counter,BoNT F protease,BoNT-A LC inh2
Cn1ccc2c(-c3cccc(C=O)c3F)cc3c(c21)C1CCC3C1 (configuration not stated),i,nt,i,i,i
O=C(c1csc2ccccc12)N1CCCCCC1,i,i,20758,i,i
COc1ccc(NC(=O)c2ccc(CN(c3cc(Cl)ccc3C)S(=O)(=O)c3ccccc3)cc2)cc1OC,i,i,20845,i,i
CSc1cc(SC)ncn1,i,i,i,i,i
CCOC(=O)CNC(=O)c1ccc(Br)s1,i,i,i,i,i
CSC[C@H]1CN(c2ccc(Br)cc2)C(=O)[C@@H]1CC(=O)Nc1ccc(Br)cc1,i,i,i,i,i
CN(C)CC(C)(C)CNC(=O)c1cc(=O)c2ccccc2o1,i,i,21817,i,i
CCn1c(SCC(=O)N2CCN(c3ccccc3)CC2)nnc1-c1cc2cc(Cl)ccc2o1,i,i,22674,i,?
CCC(C)NCCOc1ccc(C)cc1[N+](=O)[O-] (configuration not stated),i,i,i,i,i
COc1cc2c(cc1OC)/C(=C/C(=O)c1ccc([N+](=O)[O-])c(C)c1)NCC2,i,74,i,i,i
CCc1cc2c(=O)c(-c3nc4ccccc4n3C)c(C(C)C)oc2c(CN2CCN(C)CC2)c1O,i,i,20753,i,i
Cc1ccc(S(=O)(=O)C(C#N)c2nc3ccccc3nc2N2CC(C)OC(C)C2)cc1C (configuration not stated),i,i,17403,i,i
CC(NC(=O)c1ccc(-c2cc(C(F)(F)F)ccc2Cl)o1)c1ccccc1 (configuration not stated),i,i,20639,i,?
CC1(C(=O)NS(=O)(=O)c2cccs2)CCN1C(=O)CCc1ccc(Cl)cc1Cl (configuration not stated),i,nt,i,i,i
CCC(=O)OCOc1ccc(/C=C2/CCC(CN(C)C)C2=O)cc1 (configuration not stated),i,i,i,i,i
O=C(Nc1ccc2c(c1)OCO2)Nc1cnccn1,i,i,21245,i,i
COc1cc(OC)cc(C(=O)Nc2cccc(C(C)=O)c2)c1,i,i,22501,i,i
COc1ccc(NC(=O)N(C)C[C@@H]2OCc3cn(nn3)CCCC(=O)N([C@@H](C)CO)C[C@H]2C)cc1,i,i,i,i,i
COc1ccc(CN2CCN(c3ncccn3)CC2)c(C)c1C,i,i,i,i,i
COc1cccc(C(=O)Nc2ccc(NC(C)=O)cc2)c1,i,i,22073,i,?
CC[C@H](C)NC(=O)CCCCCn1c(=S)[nH]c2c([nH]c3ccc(OC)cc32)c1=O,i,i,i,i,i
CN1C=CC=C/C1=C1/SC(=S)N(Cc2ccccc2)C1=O,i,i,i,i,i
O=C1CCCC(O)=C1C(C#Cc1ccccc1)C1=C(O)CCCC1=O,i,i,17723,i,i
COc1ccc(NC(=O)Cn2nc(C(F)(F)F)c3c2CCCC3)c(OC)c1,i,i,21156,i,?
CCc1ccc(OCC(=O)NNC(=O)CSc2nnc(-c3ccc(C)cc3)n2C)cc1,i,i,i,i,i
SMILES,Anthrax LF prot,MazEF act,Autofluor counter,BoNT F protease,BoNT-A LC inh2
CCN(CC)C(=O)C1=C(C)N(CCCN2CCCC2=O)C(=O)C(CC(=O)NCCN2CCOCC2)C1 (configuration not stated),i,i,i,i,i
CCOc1cccc2cc(C(=O)N3CCN(C/C=C/c4ccccc4)CC3)c(=O)oc12,i,i,16172,i,?
CCCCn1c(SCC(=O)Nc2cc(C)on2)nc2ccsc2c1=O,i,i,i,i,i
c1cncc(-c2nn3c(Cn4nnc5ccccc54)nnc3s2)c1,i,i,16144,i,i
Cc1ccccc1C(=O)N1CCC[C@@H]1C(=O)N1CCC[C@H]1C(=O)NCc1ccncc1,i,nt,i,i,i
O/C(=C\c1nc2ccccc2nc1/C=C(\O)c1ccccc1)c1ccccc1,30.5,i,i,i,66.8
CC(=NNC(=S)Nc1ccccc1)c1ccccn1,i,i,i,i,i
Cc1cc(N2CCCC2)c(C)cc1C=O,i,i,22088,i,i
NC(=O)CC1NC(=O)c2ccccc21 (configuration not stated),i,i,23615,i,i
N#Cc1cc2c(nc1SCC(=O)Nc1cc(Cl)cc(Cl)c1)C1CCN2CC1,i,i,20731,i,i
